# In article PMC4336329 (PLoS ONE, 2015):
# The whole screen tested about 310,000 compounds, of which about 14,000 (4.5%) showed an effect of 50% or more. Effects have a minus sign here. For the sample, strong results were picked, then their nearest neighbours and some compounds at random.
# Biological target: human ether-à-go-go-related gene (hERG) potassium channel (human, UniProt Q12809)
# Assay: primary screen, population patch clamp on CHO cells stably expressing hERG; higher = less effect of the substance
# 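Note: peak tail current of the secondary pulse compared with the same well before compound.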
# Chain of human ether-à-go-go-related gene (hERG) potassium channel (Q12809 whole entry, looked up): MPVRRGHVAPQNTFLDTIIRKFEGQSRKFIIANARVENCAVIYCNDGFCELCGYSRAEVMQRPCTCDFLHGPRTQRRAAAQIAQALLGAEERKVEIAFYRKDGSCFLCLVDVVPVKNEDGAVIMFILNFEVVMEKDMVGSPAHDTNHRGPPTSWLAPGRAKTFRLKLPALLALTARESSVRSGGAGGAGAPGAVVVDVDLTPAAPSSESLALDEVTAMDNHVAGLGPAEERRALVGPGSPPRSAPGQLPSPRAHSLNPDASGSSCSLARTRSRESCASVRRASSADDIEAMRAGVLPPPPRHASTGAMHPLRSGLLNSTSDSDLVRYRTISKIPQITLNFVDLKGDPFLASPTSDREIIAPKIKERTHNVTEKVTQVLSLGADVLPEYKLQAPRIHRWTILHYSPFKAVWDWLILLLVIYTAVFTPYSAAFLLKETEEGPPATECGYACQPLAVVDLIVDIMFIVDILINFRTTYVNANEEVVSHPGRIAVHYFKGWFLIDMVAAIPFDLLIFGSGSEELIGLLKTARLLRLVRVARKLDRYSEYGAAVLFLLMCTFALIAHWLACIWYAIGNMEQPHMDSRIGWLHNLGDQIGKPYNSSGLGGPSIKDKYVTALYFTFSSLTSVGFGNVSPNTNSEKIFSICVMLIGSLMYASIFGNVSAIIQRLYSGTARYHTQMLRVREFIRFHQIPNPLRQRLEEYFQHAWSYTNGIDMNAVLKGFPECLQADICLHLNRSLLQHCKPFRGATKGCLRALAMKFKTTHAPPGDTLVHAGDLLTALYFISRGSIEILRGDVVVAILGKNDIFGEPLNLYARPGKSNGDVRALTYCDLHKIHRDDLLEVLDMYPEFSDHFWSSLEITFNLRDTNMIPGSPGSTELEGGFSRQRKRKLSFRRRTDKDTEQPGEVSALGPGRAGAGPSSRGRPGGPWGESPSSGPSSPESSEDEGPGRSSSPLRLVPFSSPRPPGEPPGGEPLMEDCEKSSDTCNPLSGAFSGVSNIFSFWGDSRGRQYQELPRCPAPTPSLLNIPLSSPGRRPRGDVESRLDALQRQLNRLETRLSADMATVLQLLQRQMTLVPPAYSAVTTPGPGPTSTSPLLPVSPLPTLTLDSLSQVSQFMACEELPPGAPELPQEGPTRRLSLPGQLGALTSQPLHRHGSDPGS
row,SMILES,"hERG current change (%, negative = inhibition) at 10uM [%]"
1,Cc1cc(=O)n(C)c(=O)n1CCCCCN1CCCC1.O=C(O)C(=O)O,5.16
2,CCOC(=O)c1[nH]c2ccc(F)cc2c1N=C(C)N(CC)CC,-55.4
3,Cc1ccc(-n2nc(C)c(NS(=O)(=O)c3ccccc3)c2C)cc1C,-16.9
4,Cc1ccc(CNc2ncc(-c3ccccc3)n2C)o1.O=C(O)C(=O)O,-37
5,Cc1ccccc1CN1CCC(n2nccc2NC(=O)CCCc2ccccc2)CC1,-49.3
6,Cn1c(Nc2ccc(F)cc2)nc2ccccc21,-51.7
7,c1ccc2c(c1)nc(NCc1ccc3c(c1)OCO3)n2CCN1CCOCC1,-66.8
8,Cc1cc(SCC(=O)OCC(=O)N(C)C2CCS(=O)(=O)C2)c(C)cc1Br (stereo not shown),-73.1
9,COC(=O)c1c(N)n(CCCN2CCOCC2)c2nc3ccccc3nc12,-29.9
10,COc1ccccc1S(=O)(=O)Cc1ccc(C(=O)N2CCN(c3ccc(C)cc3)C(C)C2)o1 (stereo not shown),-24.6
11,O=C(c1ccc(CS(=O)Cc2ccccc2Cl)o1)N1CCN(c2cccc(Cl)c2)CC1 (stereo not shown),-41.8
12,O=C(Nc1ccc2c(c1)OCO2)C1CCN(C(=O)c2ccc([N+](=O)[O-])cc2)CC1,-84.2
13,O=C(NC1CCC(=O)N(CCOc2ccccc2)CC1)OCc1ccccc1 (stereo not shown),-30.2
14,CCOC(=O)N1CCN(S(=O)(=O)c2cc(Cl)c(OC)cc2Cl)CC1,4.96
15,Cc1ccc(C)c(N2CCN(S(=O)(=O)c3csc(C(N)=O)c3)CC2)c1,-8.27
16,O=c1c2c(-c3ccc([N+](=O)[O-])cc3)csc2nc2n1CCC2,-77.6

row,SMILES,"hERG current change (%, negative = inhibition) at 10uM [%]"
1,CCc1cccc(NC(=O)CCc2c(C)nn(-c3ccc(N4CCCCC4)nn3)c2C)c1,-19
2,CN(C)c1ccc(C(CC(=O)O)C(=O)O)cc1 (stereo not shown),14.4
3,O=c1c2c3nc4ccccc4nc3n(/N=C/c3ccccn3)c2ncn1-c1ccccc1,19.8
4,Nc1sc(-c2ccccc2)cc1C(=O)N/N=C/c1ccc(Cl)cc1,18.1
5,Cn1c2c(c(=O)[nH]c1=O)C(c1ccc(O)cc1)C1=C(N2)c2ccccc2C1=O (stereo not shown),-5.73
6,COc1ccc(NC(=O)c2ccc(COc3ccccc3)o2)c(OC)c1,-7.06
7,Cc1cc(C)c(S(=O)(=O)NCCCn2ccnc2)cc1C,4.04
8,CN(Cc1ccccc1)C(=O)c1c[nH]c2ccc(S(=O)(=O)N3CCOCC3)cc2c1=O,3.03
9,Fc1ccc(-c2n[nH]c(=S)n2Cc2ccccc2)cc1,7.48
10,C/C=C/c1ccc(OCC(=O)Nc2cc(S(=O)(=O)N3CCOCC3)ccc2N2CCCC2)c(OC)c1,3.81
11,Cc1ccccc1C(=O)Nc1ccc(N2CCN(C)CC2)nc1,-1.6
12,Cc1cc(C)n(Cc2ccc(C(=O)O)o2)n1,11.5
13,Cc1ccnc(NC(=O)C2CCN(S(=O)(=O)c3ccc(C)c(C)c3)CC2)c1,4.97
14,Cc1ccc(NC(=O)C2(NC(=O)c3cccc(N4C(=O)CSC4c4ccccc4)c3)CCCCC2)cc1 (stereo not shown),2.72
15,COc1ccccc1CC(=O)N1CCC(n2nccc2NC(=O)C2CCOC2)CC1 (stereo not shown),4.83
